CHX counter = counter-screen for Shiga toxin inhibitors: cycloheximide protein synthesis inhibition. cell reporter, cycloheximide protein synthesis inhibition counterscreen. max response, %. 300,000 tested, 12% active; in the data active = max response mostly above about 13%, no sharp cut-off; inactive = mostly below about 14%; also: read at 38.3 µM for the half of the compounds with a filed dose
FBPA Giardia inh = inhibitors of Giardia lamblia fructose-1,6-bisphosphate aldolase. A8B2U2. purified Giardia FBPA. Potency, µM (highest dose often 59.6 µM), actives largely listed as inhibitors. 290,000 tested, 0.71% active. AID 2451; also: nearly all actives have a fitted effect of over 55% in size
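40 nM FBPA preincubated 10 min at RT with compound (up to 57.5 uM final), then substrate plus GAPDH/TPI/NAD/arsenate coupling and diaphorase/resazurin added. Fluorescence read after 20 min at RT, 525/598 nm.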
Sm TGR block = inhibitors of Schistosoma mansoni thioredoxin glutathione reductase; AID 485364; purified TGR, DTNB reduction, TNB absorbance 405 nm; Potency, µM (series often up to 114 µM), usual class: inhibitors; 360,000 tested, 3% active; Q962Y6; also: nearly all actives have a fitted effect of over 60% in size
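Kinetic colorimetric format: TGR-catalysed, NADPH-driven DTNB reduction monitored via TNB absorbance. Enzyme dispensed at 20 nM; compound exposure 15 min at room temperature before reaction start.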
Shiga inhibitor = blocks Shiga toxin action in Vero cells; Vero cells, Shiga toxin protein synthesis inhibition reporter; inhibition, % at 38.7 µM; 290,000 tested, 9.2% active; AID 2315; in the data active = inhibition mostly above about 28%, no sharp cut-off; inactive = mostly below about 43%
LmPK inhibitor = blocks Leishmania mexicana pyruvate kinase activity. purified LmPK, Kinase-Glo ATP luminescence, 1 h. Potency, µM (highest dose often 57.5 µM), hits mostly inhibitors. 290,000 tested, 0.37% active. AID 1721
Target sequence (Q27686 whole entry, looked up): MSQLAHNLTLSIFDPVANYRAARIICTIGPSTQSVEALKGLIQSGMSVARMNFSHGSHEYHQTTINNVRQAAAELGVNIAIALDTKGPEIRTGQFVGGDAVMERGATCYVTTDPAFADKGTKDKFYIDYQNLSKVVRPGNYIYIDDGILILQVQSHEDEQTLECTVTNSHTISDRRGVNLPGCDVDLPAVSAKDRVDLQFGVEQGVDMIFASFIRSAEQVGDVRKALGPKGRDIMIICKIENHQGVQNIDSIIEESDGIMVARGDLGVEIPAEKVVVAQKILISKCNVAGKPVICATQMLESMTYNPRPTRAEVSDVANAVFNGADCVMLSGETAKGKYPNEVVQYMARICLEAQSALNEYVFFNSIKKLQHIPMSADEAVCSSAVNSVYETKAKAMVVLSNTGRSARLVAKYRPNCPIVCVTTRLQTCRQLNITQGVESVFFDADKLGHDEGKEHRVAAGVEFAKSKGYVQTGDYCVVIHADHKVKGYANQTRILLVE
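In 50 mM imidazole pH 7.2 with 7 mM MgCl2, LmPK (0.1 nM) turned over PEP (0.5 mM) and ADP (0.1 mM) for 1 h at room temperature. Luciferase read-out of ATP.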
Tb PYK inh = blocks Trypanosoma brucei pyruvate kinase. Q57TT1. TbPYK enzyme, Kinase-Glo Plus ATP luminescence, 45 min. Potency, µM (top dose mostly 76.8 µM), actives largely listed as inhibitors. 410,000 tested, 0.12% active. AID 624173; also: nearly all actives have a fitted effect of over 50% in size
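Quantitative HTS: titrated library compounds versus trypanosomal pyruvate kinase in TEA buffer (pH 7.2) containing KCl, MgCl2, BSA and Tween-20. Reactions were initiated with ADP, 130 uM final. Kinase-Glo Plus luminescence was read after 45 min at RT.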
Of the large screens only hits and unclear results are named; the others gave an inactive call; ! = not active in a repeat. Shown is part of a subset that was picked to be rich in hits. Unless noted, calls follow the shape of the dose curve; as a rule, active = well fitted curve in the direction sought with a large enough effect; inconclusive = small, poorly fitted or top-dose-only effect, or another doubt; inactive = no such curve, though single readings can be large; an effect the other way counts as inactive or inconclusive.

CC(=O)OCCN1c2ccccc2Sc2cnccc21	none (no result: CHX counter, FBPA Giardia inh, Sm TGR block, Shiga inhibitor, LmPK inhibitor)
Cc1ccc(NC2(c3ccccc3)C(=O)c3ccccc3C2=O)cc1F	none (no result: CHX counter, FBPA Giardia inh, Shiga inhibitor, LmPK inhibitor)
COc1cccc(CNCc2cccc(OC)c2O)c1O	none (no result: CHX counter, FBPA Giardia inh, Sm TGR block, Shiga inhibitor, LmPK inhibitor)
CC(=O)Nc1nc(C)c(-c2csc(Nc3ccccn3)n2)s1	CHX counter 37, Shiga inhibitor 90
CCN(CC)S(=O)(=O)c1ccc(N2CCCCC2)c(NC(=O)c2ccncc2)c1	Shiga inhibitor 35
O=C(CN(Cc1ccccc1)C(=O)CCl)c1cccc(Br)c1	Sm TGR block 8.9µM (no result: CHX counter, FBPA Giardia inh, Shiga inhibitor, LmPK inhibitor)
CCCCNC(=O)c1cn(CC)c2ccc(S(=O)(=O)N3CCCCCC3)cc2c1=O	none (no result: FBPA Giardia inh)
CN(C)c1ccc(CN(C(=O)C2COc3ccccc3O2)C2CCS(=O)(=O)C2)cc1 (stereo not drawn)	Sm TGR block 20µM
CCC(C)(C)c1ccc(OC(=O)c2cccnc2Cl)cc1	CHX counter 38, Shiga inhibitor 124
COC1(C)CC(c2ccccc2)c2c(c3ccccc3oc2=O)O1 (stereo not drawn)	none (no result: Sm TGR block, LmPK inhibitor, Tb PYK inh)
Cc1sc2ncn(CC(=O)Nc3cccc(C(F)(F)F)c3)c(=O)c2c1S(=O)(=O)N1CCN(C)CC1	none (no result: CHX counter, FBPA Giardia inh, Shiga inhibitor, LmPK inhibitor)
O=C(N/N=C/c1ccc2c(c1)OCO2)C(=O)Nc1cccc(Cl)c1	CHX counter 16, Shiga inhibitor 65
CCOc1cc(C(=O)NCCc2csc(-c3ccc(C)cc3)n2)cc(OCC)c1OCC	none (no result: CHX counter, FBPA Giardia inh, Shiga inhibitor, LmPK inhibitor)
Cc1cccnc1Nc1nc(-c2ccccc2)cs1	CHX counter 67, Shiga inhibitor 104
O=c1c2ccccc2nnn1CSc1nc2ccccc2c(=O)n1Cc1ccco1	none
Cc1ccc(-n2nc(C)c3c(C(=O)O)cc(C)nc32)cc1	none (no result: CHX counter, FBPA Giardia inh, Shiga inhibitor, LmPK inhibitor)
CCc1ccc(NC(=O)C(=O)NCC(c2cccnc2)N2CCN(c3ccc(F)cc3)CC2)cc1 (stereo not drawn)	none (no result: CHX counter, FBPA Giardia inh, Shiga inhibitor, LmPK inhibitor)
CCOC(=O)NC1(NCC(C)C)Oc2ccccc2O1	FBPA Giardia inh inconclusive, Sm TGR block 22.4µM
O=C(CSc1ncnc2c1oc1ccccc12)Nc1cccc(Cl)c1	CHX counter 9.2
Cc1ccc(NC(=O)Nc2nnc(Cc3ccc(F)cc3)s2)cc1	Shiga inhibitor 42
COc1ccc(N2C(=O)/C(=C/c3cc(C)n(-c4ccc(C)cn4)c3C)C(=O)NC2=S)c(OC)c1	FBPA Giardia inh inconclusive, Sm TGR block inconclusive
Nc1ncnc2nc(SCCN3CCCCC3)[nH]c12	none
Oc1cccc(/C=N/Nc2ncnc3c2ncn3Cc2ccccc2)c1	CHX counter 18, Shiga inhibitor 53
CCCCNc1nc(C)nc2c1nc(-c1ccccc1)n2CC1CCCN1CC (stereo not drawn)	none (no result: CHX counter, Sm TGR block, Shiga inhibitor, LmPK inhibitor, Tb PYK inh)
CCCCC(=O)Nc1sc2c(c1C(N)=O)CCC2	CHX counter 32, Shiga inhibitor 45
CCOC(=O)C1CCCN(C(=O)CCc2nc3sc4c(c3c(=O)[nH]2)CCCC4)C1 (stereo not drawn)	none (no result: CHX counter, FBPA Giardia inh, Shiga inhibitor, LmPK inhibitor)
N#Cc1ccc(-c2ccccc2)nc1SCC(=O)c1cccc(Cl)c1	none
Cc1cc2cc(C(c3nnnn3Cc3ccco3)N3CCc4ccccc4C3)c(=O)[nH]c2cc1C (stereo not drawn)	FBPA Giardia inh inconclusive, Sm TGR block 3.5µM, Tb PYK inh inconclusive
Cc1ccc(-n2c(=O)c3c(C)c(C(=O)N(C)C)sc3n(CC(=O)N(C)c3ccccc3)c2=O)cc1C	none (no result: CHX counter, FBPA Giardia inh, Shiga inhibitor, LmPK inhibitor)
O=C(N/N=C/c1c(O)n(CCC2=CCCCC2)c(=S)[nH]c1=O)c1ccccc1	CHX counter 34.9, FBPA Giardia inh inconclusive, Shiga inhibitor 37.6
CCc1ccc(OC(C)C(=O)N2CCC(c3nc4ccccc4s3)CC2)cc1 (stereo not drawn)	none (no result: CHX counter, FBPA Giardia inh, Shiga inhibitor, LmPK inhibitor)
O=C(CCS(=O)(=O)c1ccccc1)Nc1ccc(Cl)cn1	CHX counter 24, Shiga inhibitor 61
Cc1ccc(CN(Cc2ccco2)C(=O)c2ccccc2Cl)o1	none (no result: CHX counter, FBPA Giardia inh, Shiga inhibitor, LmPK inhibitor)
Cc1ccccc1NC(=O)c1cnc(Nc2nc3ccccc3s2)nc1C	none (no result: Tb PYK inh)
COc1ccc(N=Cc2nc(-c3ccco3)oc2O)cc1	CHX counter 51, Shiga inhibitor 102
Cc1cccc(C(=O)Nc2cccc(C(=O)N/N=C/c3ccc4c(c3)OCO4)c2)c1	CHX counter 40, Shiga inhibitor 79
O=c1c(-c2ccc(Br)cc2)coc2c(CN3CCOCC3)c(O)ccc12	CHX counter 22, Shiga inhibitor 35
O=C(COc1ccc(Br)cc1)N1CCN(Cc2c[nH]c3ccccc23)CC1	FBPA Giardia inh inconclusive
CC(C)Oc1ccc(/C(O)=C2/C(=O)C(=O)N(CCN(C)C)C2c2ccco2)cc1 (stereo not drawn)	CHX counter 39.0, Sm TGR block inconclusive, Shiga inhibitor 134.1
Cn1cccc1C(=O)Nc1ccc(N2CCOCC2)cc1	none (no result: CHX counter, FBPA Giardia inh, Sm TGR block, Shiga inhibitor, LmPK inhibitor)
COCCCNC(=S)Nc1ccc2nc(N3CCOCC3)cc(C)c2c1	Sm TGR block inconclusive
O=C(Cn1nnc(-c2ccccc2Cl)n1)N1CCCCC1	CHX counter 27, Shiga inhibitor 110
CCC(=O)Nc1cccc(NC(=S)NC(=O)c2ccc(Cl)cc2)c1	CHX counter 22, FBPA Giardia inh inconclusive
CCOc1cc(/C=N/O)ccc1OCc1ccc(C)cc1	CHX counter 27, FBPA Giardia inh inconclusive, Shiga inhibitor active
